Compound activity as filed in PubChem.
Hits are enriched below; roughly 1.7% of the tested compounds scored in any of these assays.
LYPLA1 inh – blocks human lysophospholipase 1, a PME1 counter-screen; recombinant LYPLA1, FP-Rh probe fluorescence polarization; inhibition, % at 5.9 µM; 320,000 tested, 0.16% active; AID 2174;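 active = inhibition above the mean of all tested compounds plus 3 SD, set per campaign, cut at about 14% in these data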;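 also: inhibitors block serine hydrolase probe labeling of LYPLA1 so polarization falls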
Target sequence (O75608 whole entry, looked up): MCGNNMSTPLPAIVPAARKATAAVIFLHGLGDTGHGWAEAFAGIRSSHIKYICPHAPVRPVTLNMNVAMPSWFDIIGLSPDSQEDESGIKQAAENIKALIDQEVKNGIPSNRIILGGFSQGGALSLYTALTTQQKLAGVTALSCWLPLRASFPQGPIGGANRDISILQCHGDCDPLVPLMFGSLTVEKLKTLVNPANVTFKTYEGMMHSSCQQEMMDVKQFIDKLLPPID
PREPL inhibitor – inhibits the human prolyl oligopeptidase-like enzyme; Q4J6C6; recombinant PREPL, fluorescence polarization activity-based probe; inhibition, % at 5.96 µM; 320,000 tested, 0.68% active; AID 2751
LYPLA2 counter – LYPLA2 (human) inhibition in PME1 counter-screen. 320,000 tested, 0.38% active. O95372. inhibition, % at 5.9 µM. recombinant LYPLA2, FP-Rh probe fluorescence polarization. AID 2177;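 active = inhibition above the screen-wide mean plus 3 SD, limit set per campaign, cut at about 26% in these data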
Target sequence (O95372 whole entry, looked up): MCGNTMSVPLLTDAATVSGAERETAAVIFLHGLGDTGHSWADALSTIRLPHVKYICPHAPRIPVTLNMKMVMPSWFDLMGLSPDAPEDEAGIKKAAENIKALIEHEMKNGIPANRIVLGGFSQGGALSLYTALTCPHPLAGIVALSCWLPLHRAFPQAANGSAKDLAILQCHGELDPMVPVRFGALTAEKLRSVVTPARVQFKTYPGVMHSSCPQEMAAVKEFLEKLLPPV
p97 ATPase inh – inhibitors of human p97 ATPase. P55072. recombinant p97 ATPase, Kinase-Glo ATP luminescence, 3 h. inhibition, % at 8 µM. 220,000 tested, 0.42% active. AID 1481; in the data active = inhibition above about 15%
Hck-Nef inh – human Hck-Nef kinase inhibition; 220,000 tested, 0.68% active; inhibition, % at 20 µM; P08631; Recombinant Hck-YEEI plus Nef, Z-Lyte FRET kinase assay;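 active = Hck-Nef kinase inhibition above about 50%, limit read from the data; inactive = inhibition below that limit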
Rin1-Abl PPI inh – blocks binding of human Rin1 to Abl | inhibition, % at 7.35 µM | AID 588664 | 360,000 tested, 0.4% active | P00519+Q13671 | TR-FRET Rin1/Abl binding, biochemical; in the data active = inhibition above about 5%, passing the limit was not always enough
PREPL inh cf – human PREPL inhibition, confirmation. shares compounds with PREPL inhibitor. recombinant PREPL, fluorescence polarization activity probe. inhibition, % at 5.96 µM. 2,000 tested, 67% active
Of the large screens only hits and unclear results are named; the others gave an inactive call (follow-up assays come after a bar, where shown). Rule as the data show it, unless noted: active = inhibition above about 43%; inactive = the rest.

CC1CN(C(=O)CCC(=O)NC2CCCCC2)c2ccccc2S1 (stereo not given)	none (no result: p97 ATPase inh, Hck-Nef inh)
N#CC1(NC(=O)CSc2nnc(-c3ccccc3F)n2N)CCCCC1	none (no result: p97 ATPase inh, Hck-Nef inh)
COc1cc(/C=C2/C(=N)N3C(=NC2=O)SN=C3S(C)(=O)=O)ccc1OC(=O)c1ccco1	PREPL inhibitor 61.7 (no result: p97 ATPase inh, Hck-Nef inh) | PREPL inh cf 79.5
COc1ccc(O)c(/C=N/Nc2nc(Nc3ccccc3)nc(-n3nc(C)cc3C)n2)c1	PREPL inhibitor 44 | PREPL inh cf inactive
O=C(CCc1ccco1)CCc1ccco1	none (no result: LYPLA1 inh, PREPL inhibitor, LYPLA2 counter, p97 ATPase inh, Hck-Nef inh)
NC(=O)[C@H]1CC2(CC(c3cccc(NC(=O)COc4ccc(Cl)cc4)c3)=NO2)CN1C(=O)Cc1ccc([N+](=O)[O-])cc1 (stereo not given in full)	PREPL inhibitor 48.9 (no result: p97 ATPase inh) | PREPL inh cf 50.2
Cn1c(N/N=C/c2c[nH]c3ccccc23)nc2ccccc21	PREPL inhibitor 52.7 | PREPL inh cf 65.1
Cc1ccsc1/C=N/Nc1nc2ccccc2s1	PREPL inhibitor 46 | PREPL inh cf 55
CCN1CCN(Cc2ccc(NC(=O)c3ccc(C)c(NC(=O)c4nccn4C)c3)cc2C(F)(F)F)CC1	none (no result: p97 ATPase inh)
NC(=O)c1cc2ccccc2oc1=NCc1ccccc1	none
O=C1/C(=C\c2ccc(O)cc2)SC(=S)N1c1cccnc1	none
Cc1ccccc1Cn1c(=N)n(CC(O)c2ccco2)c2ccccc21 (stereo not given)	PREPL inhibitor 44.9 | PREPL inh cf inactive
O=C(CSc1cc(Cl)ccc1Cl)Nc1ccc(N2CCOCC2)cc1	none (no result: p97 ATPase inh, Hck-Nef inh)
CN(C)c1ccc(C(CNC(=O)COc2ccc(Cl)cc2)N2CCCC2)cc1 (stereo not given)	PREPL inhibitor 67 (no result: p97 ATPase inh, Hck-Nef inh) | PREPL inh cf 53
Cn1c(SCC(=O)Nc2ccccc2Oc2ccccc2)nnc1C1CC1	none (no result: p97 ATPase inh, Hck-Nef inh)
O=C(O)Cn1nnc(COc2ccccc2)n1	none (no result: p97 ATPase inh, Hck-Nef inh)
Cc1cc(NC(=O)CN2C(=O)NC(CC(C)C)C2=O)ccc1Br (stereo not given)	none (no result: p97 ATPase inh, Hck-Nef inh)
COc1ccc(C2CC(C(F)(F)F)n3nc(C(=O)Nc4ccc5c(c4)OCO5)cc3N2)cc1 (stereo not given)	PREPL inhibitor 49 | PREPL inh cf inactive
O=C1C=C(c2ccccc2)CC(c2cccs2)C1n1cnc([N+](=O)[O-])c1 (stereo not given)	PREPL inhibitor 48 | PREPL inh cf 45
C/C(=N\Nc1nc2ccccc2s1)c1cccs1	PREPL inhibitor 45 | PREPL inh cf 51
Cc1ccc(OCC(=O)NCCNC(=O)c2cnccn2)cc1	none (no result: p97 ATPase inh, Hck-Nef inh)
Cc1ccccc1OCCC(=O)OCC(=O)NC1CC1	none (no result: p97 ATPase inh, Hck-Nef inh)
CCC(=O)N1CCc2cc(Br)cc(S(=O)(=O)N3CCCCC3CC)c21 (stereo not given)	none (no result: p97 ATPase inh, Hck-Nef inh)
CCOc1ccc(S(=O)(=O)N2CCOCC2)cc1NC(=O)CSC(=S)N1CCCC1	none (no result: p97 ATPase inh, Hck-Nef inh)
COc1ccc(Nc2nc(N)nc(CN3CCc4ccccc4C3)n2)cc1	PREPL inhibitor 43 | PREPL inh cf inactive
COc1cc(NC(=O)c2ccc(COc3ccccc3Br)o2)cc(OC)c1OC	PREPL inhibitor 44 | PREPL inh cf inactive
COc1cc(/C=N\NC(=O)c2ccc(-c3ccccc3)cc2)cc(Br)c1O	PREPL inhibitor 43 (no result: p97 ATPase inh, Hck-Nef inh) | PREPL inh cf inactive
CC1(C)N=C(N)N=C(N)N1c1ccc(Oc2ccc(Cl)cc2)c(Cl)c1	PREPL inhibitor 55.0 (no result: p97 ATPase inh, Hck-Nef inh) | PREPL inh cf 52.4
Cn1nnnc1SCC(=O)Nc1nc(-c2ccc(F)c(F)c2)cs1	none (no result: p97 ATPase inh, Hck-Nef inh)
Cc1ccc(C(C(=O)NC2CCCC2)N(Cc2ccc3c(c2)OCO3)C(=O)c2snc(C(N)=O)c2N)cc1 (stereo not given)	none
CC(C)(C)NC(=O)CSC(=Nc1cccc(F)c1)NC#N	PREPL inhibitor 64 | PREPL inh cf inactive
Cc1c(Cl)cccc1NC(=O)COC(=O)c1c2c(nc3ccccc13)CCN(Cc1ccccc1)C2	PREPL inhibitor 50.5 | PREPL inh cf 45.7
